According to PubChem BioAssay (NCATS):
Values joined by “and” are separate entries in the source; they are usually repeats but may differ in a detail not shown here. Equal values may be shown once. Results filed as inconclusive are left out. A call without a number means that no potency is given here. Active and inactive are the calls of the source. Unless noted, the call rests on the fitted dose curve; in most records, active means well fitted curve in the direction sought with a large enough effect; inconclusive means small, poorly fitted or top-dose-only effect, or another doubt; inactive means no such curve, though single readings can be large; an effect the other way counts as inactive or inconclusive.

Tests used:
[1] = Cell Viability - H-4-II-E (AID 543);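 further: cells exposed to compound for 40 hours; nearly all actives have a fitted effect of over 35% in size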; further: potency means the concentration at half of the fitted maximal effect
How it was run: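 Cells seeded at 1500 per well and rested 5 hr; compounds added; 40 hr incubation at 37 °C; CellTiter-Glo added, 20 min at room temperature; luminescence read. Hill-equation fits gave AC50.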

[2] = Cell Viability - SH-SY5Y (AID 544); conditions: SH-SY5Y neuroblastoma cell viability; viability change, negative = cytotoxic: at 92.2 µM (top of the series);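 further: cells exposed to compound for 40 hours; nearly all actives have a fitted effect of over 55% in size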
How it was run: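 Cells were plated at 1500 per well and allowed 5 hr at 37 °C. Compounds were added across a concentration range and incubated 40 hr at 37 °C. CellTiter-Glo was added for 20 min at room temperature before luminescence reading.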

[3] = Cell Viability - Renal Proximal Tubule (AID 545);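 further: cells exposed to compound for 40 hours; nearly all actives have a fitted effect of over 40% in size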
How it was run: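 Rat kidney proximal tubule cells, freshly isolated; 1000 cells/well, 5 hr settle, compound 40 hr 37 °C. CellTiter-Glo 20 min RT, luminescence read. AC50 by standard Hill fit.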

[4] = Cellular Toxicity (caspase-3) Hek293 (AID 664); conditions: HEK293 caspase-3 activation, DMSO = 0%, 100 µM tamoxifen = 100%; at 92.2 µM (top of the series);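 further: cells exposed to compound for 16 h at 37 °C before readout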
How it was run: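 qHTS, HEK293 (human embryonic kidney), 16 h cpd exposure in complete medium. Caspase-3/7 activation = luminescence increase; normalized to DMSO/100 uM tamoxifen; Hill-fit AC50.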

[5] = Cell Viability - LYMP2-003 (AID 965);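 further: cells exposed to compounds for 24 h before reading; nearly all actives have a fitted effect of over 50% in size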
How it was run: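 CellTiter-Glo luminescence (cellular ATP) after 24 h compound exposure at 37 C in complete medium; 2500 cells/well, 5 h settling beforehand. Concentration-response fitted to standard Hill equation for AC50. Tetraoctylammonium bromide served as positive control.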

[6] = Cell Viability - LYMP2-009 (AID 968); further: nearly all actives have a fitted effect of over 55% in size
[7] = Cell Viability - LYMP2-013 (AID 970); further: nearly all actives have a fitted effect of over 55% in size
How it was run: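 Cytotoxicity is scored as a concentration-dependent drop in intracellular ATP in human lymphoblastoid cells after 24 hr compound exposure at 37 C. ATP is quantified by luciferase luminescence, and AC50 values come from Hill-equation modeling.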

[8] = Cell Viability - LYMP2-019 (AID 973); further: nearly all actives have a fitted effect of over 55% in size
How it was run: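 Cytotoxicity is scored as a concentration-dependent drop in cellular ATP after cells (2500/well) receive compound for 24 hr at 37 C. Tetraoctylammonium bromide serves as positive control.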

[9] = Cell Viability - LYMP2-025 (AID 976)
How it was run: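 Acute cytotoxicity is scored as a concentration-dependent fall in intracellular ATP, measured by luciferase luminescence, in human lymphoblastoid LYMP2-025 cells exposed to compound for 24 hours at 37 C. AC50 values come from standard Hill fits.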

[10] = Cell Viability - LYMP2-002 (AID 977)
How it was run: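 Human lymphoblastoid cells (2500/well) in complete medium were preincubated 5 hr at 37 C, then exposed to compounds for 24 hr at 37 C. Intracellular ATP was read by CellTiter-Glo luminescence; AC50 came from Hill-equation concentration-response fits.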

[11] = Cell Viability - LYMP2-006 (AID 978); further: nearly all actives have a fitted effect of over 60% in size
How it was run: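 qHTS, 1536-well; 2500 cells/well, 5 hr 37 C; cpd 24 hr 37 C; CellTiter-Glo 30 min RT; luminescence. Tetraoctylammonium bromide pos. ctrl. AC50 via Hill eqn.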

[12] = Cell Viability - LYMP2-008 (AID 980); further: nearly all actives have a fitted effect of over 60% in size
How it was run: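 Cells seeded at 2500/well and rested 5 hr at 37 C; compounds added over a concentration range and incubated 24 hr at 37 C; CellTiter-Glo added, 30 min at room temperature; luminescence read and AC50 fitted with Hill model.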

[13] = Cell Viability - LYMP2-012 (AID 982)
[14] = Cell Viability - LYMP2-020 (AID 986); further: nearly all actives have a fitted effect of over 55% in size
How it was run: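 Seed 2500 cells per well and incubate 5 hr at 37 C. Add compounds at a concentration series and incubate 24 hr at 37 C. Add CellTiter-Glo, wait 30 min at RT, read luminescence, and fit a Hill curve for AC50.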

[15] = Cell Viability - LYMP2-022 (AID 987); further: nearly all actives have a fitted effect of over 55% in size
How it was run: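 Cells were seeded at 2500 per well, rested 5 hr at 37 C, and treated with titrated compounds for 24 hr at 37 C. Cellular ATP was then quantified by luciferase luminescence, and AC50 values were derived from Hill-modelled concentration-response curves.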

[16] = Cell Viability - LYMP2-026 (AID 989); further: nearly all actives have a fitted effect of over 50% in size
How it was run: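 Cells are seeded at 2500 per well and held 5 hr at 37 C. Compounds are added in concentration series for 24 hr, then CellTiter-Glo reagent is applied and luminescence read.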

[17] = Cell Viability - LYMP1-002 - Assay at 40 hr (AID 994); further: nearly all actives have a fitted effect of over 60% in size
How it was run: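 Cells are plated at 2500 per well and rested 5 hr at 37 C. Compounds are added and incubated 40 hr at 37 C. CellTiter-Glo reagent is added for 30 min at room temperature before luminescence is read.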

[18] = qHTS assay for small molecule agonists of retinoid X receptor alpha signaling (AID 588544; calls by dose curve); conditions: HEK293T RXRa-UAS-bla, beta-lactamase reporter, 18 h; 530 nm emission
[19] = molecular target: Retinoic acid receptor RXR-alpha (Homo sapiens) (UniProt P19793); assay: as above
[20] = molecular target: Tumor necrosis factor (Homo sapiens) (UniProt P01375); assay: qHTS assay to identify small molecules that stimulate Tumor Necrosis Factor-alpha (TNF-alpha) secretion (AID 651757; active means well fitted curve in the direction sought with a large enough effect in the signal ratio; the % refers to the signal ratio)
How it was run: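 Human monocytic THP-1 cells are plated, treated with compound and held at 37 C for 17 hrs. Labeled anti-TNF-alpha antibody mixture is then added; after 3 hr at room temperature, TR-FRET signal reports secreted TNF-alpha.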

Retinoic acid receptor RXR-alpha (Homo sapiens), sequence (P19793 whole entry, looked up): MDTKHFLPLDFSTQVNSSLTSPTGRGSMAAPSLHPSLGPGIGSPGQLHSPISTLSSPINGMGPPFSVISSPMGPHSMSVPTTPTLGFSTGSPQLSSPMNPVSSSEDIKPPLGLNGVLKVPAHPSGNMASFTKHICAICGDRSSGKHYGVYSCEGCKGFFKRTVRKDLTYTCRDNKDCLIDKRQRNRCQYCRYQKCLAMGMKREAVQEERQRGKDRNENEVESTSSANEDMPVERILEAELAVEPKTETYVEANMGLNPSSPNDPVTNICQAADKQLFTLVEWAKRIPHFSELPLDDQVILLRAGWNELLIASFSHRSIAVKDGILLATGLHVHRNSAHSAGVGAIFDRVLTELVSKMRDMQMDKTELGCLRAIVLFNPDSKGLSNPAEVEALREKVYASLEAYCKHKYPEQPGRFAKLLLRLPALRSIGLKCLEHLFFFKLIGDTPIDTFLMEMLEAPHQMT
Tumor necrosis factor (Homo sapiens), sequence (P01375 whole entry, looked up): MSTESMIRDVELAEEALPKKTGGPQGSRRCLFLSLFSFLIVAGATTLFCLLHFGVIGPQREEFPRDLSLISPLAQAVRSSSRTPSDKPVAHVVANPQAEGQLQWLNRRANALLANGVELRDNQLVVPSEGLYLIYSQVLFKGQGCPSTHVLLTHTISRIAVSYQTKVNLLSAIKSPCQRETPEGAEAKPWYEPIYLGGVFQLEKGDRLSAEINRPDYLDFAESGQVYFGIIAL

Compound | Potency [1] | Potency [2] | outcome [3] | caspase-3 activation [4] | Potency [5] | Potency [6] | Potency [7] | Potency [8] | Potency [9] | Potency [10] | Potency [11] | Potency [12] | Potency [13] | Potency [14] | Potency [15] | Potency [16] | Potency [17] | max response [18] | outcome [19] | outcome [20]
ClC(Cl)Br | inactive | inactive | inactive | -0.335% (inactive) | inactive | inactive | inactive | inactive | inactive | inactive | inactive | inactive | inactive | inactive | inactive | inactive | inactive | -4.86% | inactive | inactive
N#C/C(N)=C(/N)C#N | inactive | inactive | inactive | -2.4% (inactive) | inactive | inactive | inactive | inactive | inactive | inactive | inactive | inactive | inactive | inactive | inactive | inactive | inactive | -4.63% | inactive | inactive
Nc1ccc([N+](=O)[O-])cc1[N+](=O)[O-] | 20 µM (active) | inactive | inactive | -0.459% (inactive) | inactive | inactive | inactive | inactive | inactive | inactive | inactive | inactive | inactive | inactive | inactive | inactive | inactive | -7.45% | inactive | inactive
[O-][Cl+]O | inactive | inactive | inactive | 1.6% (inactive) | inactive | inactive | inactive | inactive | inactive | inactive | inactive | inactive | inactive | inactive | inactive | inactive | inactive | -9.53% | inactive | inactive
[N-]=[N+]=[N-] | inactive | inactive | inactive | -2.5% (inactive) | inactive | inactive | inactive | inactive | inactive | inactive | inactive | inactive | inactive | inactive | inactive | inactive | inactive | -2.08% | inactive | inactive
C/C=C/C=O | inactive | inactive | inactive | -1.23% (inactive) | inactive | inactive | inactive | inactive | inactive | inactive | inactive | inactive | inactive | inactive | inactive | inactive | inactive | -18.6% | inactive | inactive
S=C1NCCN1 | inactive | inactive | inactive | -0.864% (inactive) | inactive | inactive | inactive | inactive | inactive | inactive | inactive | inactive | inactive | inactive | inactive | inactive | inactive | -9.74% and -4.86% | inactive | inactive
N#CCCC#N | inactive | inactive | inactive | 1.14% (inactive) | inactive | inactive | inactive | inactive | inactive | inactive | inactive | inactive | inactive | inactive | inactive | inactive | inactive | -20.2% | inactive | inactive
c1ccc(NNc2ccccc2)cc1 | inactive | inactive | inactive | -0.473% (inactive) | inactive | inactive | inactive | inactive | inactive | inactive | inactive | inactive | inactive | inactive | inactive | inactive | inactive | -6.25% and -9.7% | inactive | inactive
C=CC(=O)OCC(CC)CCCC (stereo not given) | inactive | inactive | inactive | 2.19% (inactive) | inactive | inactive | inactive | inactive | inactive | inactive | inactive | inactive | inactive | inactive | inactive | inactive | inactive | -3.1% and -13.3% | inactive | inactive
CCOP(=S)(OCC)Oc1nc(Cl)c(Cl)cc1Cl | inactive | inactive | inactive | 2.26% (inactive) | inactive | inactive | inactive | inactive | inactive | inactive | inactive | inactive | inactive | inactive | inactive | inactive | inactive | -1.15% | inactive | inactive
Oc1cc(Cl)cc(Cl)c1 | inactive | inactive | inactive | -1.48% (inactive) | inactive | inactive | inactive | inactive | inactive | inactive | inactive | inactive | inactive | inactive | inactive | inactive | inactive | -13.2% | inactive | inactive
O=[N+]([O-])CCO | inactive | inactive | inactive | 0.0344% (inactive) | inactive | inactive | inactive | inactive | inactive | inactive | inactive | inactive | inactive | inactive | inactive | inactive | inactive | 10.9% | inactive | inactive
C=COC(C)=O | inactive | inactive | inactive | 1.36% (inactive) | inactive | inactive | inactive | inactive | inactive | inactive | inactive | inactive | inactive | inactive | inactive | inactive | inactive | -12.6% | inactive | inactive
